The nature of assay [1]: NCI Yeast Anticancer Drug Screen. Data for the rad50 strain (AID 155).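 Further: 0% = growth of vehicle-only cultures of the same strain.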 The settings on record: S. cerevisiae rad50 strain growth inhibition, active compounds read high. Summed up:
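Growth of the mutant yeast was measured after compound exposure and referenced to vehicle-treated cultures.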

The nature of assay [2]: NCI Yeast Anticancer Drug Screen. Data for the mec2-1 strain (AID 157). Particulars: S. cerevisiae mec2-1 strain, active compounds read high. Put shortly:
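Readout is yeast growth inhibition, normalised to vehicle-treated controls, in the mec2-1 strain exposed to compound.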

Assay [3] can be described thus: NCI Yeast Anticancer Drug Screen. Data for the sgs1 mgt1 strain (AID 161).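 Further: 0% = growth of cultures given vehicle only.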 Particulars: S. cerevisiae sgs1 mgt1 strain, active compounds read high. Summed up: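 This yeast growth screen uses a strain with defined DNA-repair lesions; compound-treated growth is compared with vehicle-treated growth.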
Assay [4] in a line: NCI Yeast Anticancer Drug Screen. Data for the cln2 rad14 strain (AID 165).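 Further: 0% = growth equal to vehicle treated cultures.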 Particulars: S. cerevisiae cln2 rad14 strain, active compounds read high. Summed up: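 Relative to vehicle controls, growth inhibition of compound-treated cln2 rad14 yeast was recorded.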
Assay [5] in a line: NCI Yeast Anticancer Drug Screen. Data for the bub3 strain (AID 167). The settings on record: S. cerevisiae bub3 mutant strain, active compounds read high. Summed up:
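Whole-cell yeast assay. The mutant strain was incubated with compounds, and growth inhibition was determined by comparison with vehicle-treated cells.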

Assay [6] in a line: NCI Yeast Anticancer Drug Screen. Data for the mlh1 rad18 strain (AID 175). The settings on record: S. cerevisiae mlh1 rad18 strain growth inhibition, active compounds read high. Summed up:
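Test agents were incubated with a yeast strain of defined genotype (DNA damage repair defect). Inhibition of growth was derived by comparison with vehicle-exposed cultures.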

Setting [7] is: at 5.0 µM (retest, dose inferred, filed as 0.5).
[8] abbreviates: at 50.0 µM (retest, dose inferred, filed as 5.0).

This is part of a sample that, as a whole, favours compounds with a hit. Of some 79,000 tested, about 15% had one in any assay. A number with no mark means an inactive call. Activity calls are given as the source filed them. No stated cut-off is given here; in the data, active means growth inhibition above about 70%; inactive means the rest.

Among the data in PubChem BioAssay (NCI) are growth inhibition values, retold here.

As to `COC(=O)C1=C(C)NC(=S)NC1c1ccc(N(CCCl)CCCl)cc1Cl` (configuration not stated), the growth inhibition in assay [1] (setting [7]) was 10%; in assay [1] (setting [8]), 94% (active); in assay [1] (at 50.0 µM), 51.1%; in assay [2] (setting [7]), -28%; in assay [2] (setting [8]), 96% (active); in assay [2] (at 50.0 µM), 86.7% (active). Further, the growth inhibition was 1% in assay [3] (setting [7]); 95% (active) in assay [3] (setting [8]); 86.2% (active) in assay [3] (at 50.0 µM); -8% in assay [4] (setting [7]); 92% (active) in assay [4] (setting [8]); 61.9% in assay [4] (at 50.0 µM). Also, the growth inhibition in assay [5] (setting [7]) is 81% (active); in assay [5] (setting [8]), 97% (active); in assay [5] (at 50.0 µM), 96.5% (active); in assay [6] (setting [7]), 13%; in assay [6] (setting [8]), 94% (active); in assay [6] (at 50.0 µM), 91.3% (active).
Regarding `S=P(Nc1ccccc1)(Nc1ccccc1)Oc1ccccc1`, the growth inhibition in assay [1] (setting [7]) is 2%; in assay [1] (setting [8]), 98% (active); in assay [1] (at 50.0 µM), 99% (active); in assay [2] (setting [7]), -4%; in assay [2] (setting [8]) it was 98% (active); in assay [2] (at 50.0 µM), 99% (active). For the same compound, the growth inhibition in assay [3] (setting [7]) is -4%; in assay [3] (setting [8]), 98% (active); in assay [3] (at 50.0 µM) it was 99.2% (active); in assay [4] (setting [7]) it was -4%; in assay [4] (setting [8]), 97% (active); in assay [4] (at 50.0 µM), 98.7% (active). The growth inhibition in assay [5] (setting [7]) is 9%; in assay [5] (setting [8]) it was 97% (active); in assay [5] (at 50.0 µM), 98.7% (active); in assay [6] (setting [7]) it was 7%; in assay [6] (setting [8]), 97% (active); in assay [6] (at 50.0 µM), 97.5% (active).
Turning to `CC(=O)Nc1ccc(/C=N/N=C(/N)N[N+](=O)[O-])cc1`, the growth inhibition in assay [1] (setting [7]) is -7%; in assay [1] (setting [8]), -1%; in assay [1] (at 50.0 µM), 61.5%; in assay [2] (setting [7]), -7%; in assay [2] (setting [8]) it was -2%; in assay [2] (at 50.0 µM), 63.8%. Moreover, the growth inhibition was -5% in assay [3] (setting [7]); -1% in assay [3] (setting [8]); 52.9% in assay [3] (at 50.0 µM); -1% in assay [4] (setting [7]); 1% in assay [4] (setting [8]); 83.8% (active) in assay [4] (at 50.0 µM). Moreover, the growth inhibition in assay [5] (setting [7]) is -2%; in assay [5] (setting [8]), -6%; in assay [5] (at 50.0 µM) it was 71.5% (active); in assay [6] (setting [7]), 1%; in assay [6] (setting [8]) it was -9%; in assay [6] (at 50.0 µM) it was 81.3% (active).
For the compound `N.N.N.N.N.N#N.[Cl-].[Os+7]`, the growth inhibition in assay [1] (setting [7]) was 18%; in assay [1] (setting [8]) it was 78% (active); in assay [1] (at 50.0 µM) it was 55.5%; in assay [2] (setting [7]) it was 17%; in assay [2] (setting [8]), 87% (active); in assay [2] (at 50.0 µM) it was 59.4%. Also, the growth inhibition is 33% in assay [3] (setting [7]); 90% (active) in assay [3] (setting [8]); 60.9% in assay [3] (at 50.0 µM); 14% in assay [4] (setting [7]); 45% in assay [4] (setting [8]); 57.4% in assay [4] (at 50.0 µM). Further, the growth inhibition was 30% in assay [5] (setting [7]); 91% (active) in assay [5] (setting [8]); 59.1% in assay [5] (at 50.0 µM); 31% in assay [6] (setting [7]); 89% (active) in assay [6] (setting [8]); 74% (active) in assay [6] (at 50.0 µM).
Consider `COc1cc(C=Nc2cc(Br)c(OC)c(Br)c2)ccc1N(CCCl)CCCl`, for which the growth inhibition in assay [1] (setting [7]) is 1%; in assay [1] (setting [8]), 73% (active); in assay [1] (at 50.0 µM), 84.5% (active); in assay [2] (setting [7]), -12%; in assay [2] (setting [8]), 79% (active); in assay [2] (at 50.0 µM) it was 31.4%. Also, the growth inhibition was -1% in assay [3] (setting [7]); 45% in assay [3] (setting [8]); 76.2% (active) in assay [3] (at 50.0 µM); 1% in assay [4] (setting [7]); 46% in assay [4] (setting [8]); 55.7% in assay [4] (at 50.0 µM). Moreover, the growth inhibition was -8% in assay [5] (setting [7]); -3% in assay [5] (setting [8]); -1.45% in assay [5] (at 50.0 µM); 54% in assay [6] (setting [7]); 95% (active) in assay [6] (setting [8]); 83.2% (active) in assay [6] (at 50.0 µM).
Turning to `O=C(O)C1C2c3ccccc3C(c3ccccc32)C1Br` (configuration not stated), the growth inhibition in assay [1] (setting [7]) is -13%; in assay [1] (setting [8]), 3%; in assay [1] (at 50.0 µM) it was 2.7%; in assay [2] (setting [7]) it was 0%; in assay [2] (setting [8]), 9%; in assay [2] (at 50.0 µM), 3.8%. For the same compound, the growth inhibition in assay [3] (setting [7]) is -7%; in assay [3] (setting [8]), 8%; in assay [3] (at 50.0 µM), -1.2%; in assay [4] (setting [7]) it was 3%; in assay [4] (setting [8]), -1%; in assay [4] (at 50.0 µM) it was 34.2%. Further, the growth inhibition in assay [5] (setting [7]) was -20%; in assay [5] (setting [8]), -29%; in assay [5] (at 50.0 µM) it was -8.2%; in assay [6] (setting [7]) it was -11%; in assay [6] (setting [8]), -8%; in assay [6] (at 50.0 µM), 14.1%.
For the compound `ClCCN(CCCl)CCN1c2ccccc2Sc2ccc(Cl)cc21`, the growth inhibition in assay [1] (setting [7]) was 0%; in assay [1] (setting [8]) it was 69%; in assay [1] (at 50.0 µM), 99% (active); in assay [2] (setting [7]) it was 1%; in assay [2] (setting [8]), 75% (active); in assay [2] (at 50.0 µM) it was 96.2% (active). Besides, the growth inhibition in assay [3] (setting [7]) was 0%; in assay [3] (setting [8]), 97% (active); in assay [3] (at 50.0 µM), 99.5% (active); in assay [4] (setting [7]), -1%; in assay [4] (setting [8]) it was 49%; in assay [4] (at 50.0 µM), 98.5% (active). Moreover, the growth inhibition in assay [5] (setting [7]) is -2%; in assay [5] (setting [8]), 80% (active); in assay [5] (at 50.0 µM), 97.1% (active); in assay [6] (setting [7]), 3%; in assay [6] (setting [8]), 95% (active); in assay [6] (at 50.0 µM), 98.9% (active).
With `C[CH2][Sn]([CH2]C)([O]C(C)=O)[O][Sn]([CH2]C)([CH2]C)[O]C(C)=O`, the growth inhibition is 23% in assay [1] (setting [7]); 80% (active) in assay [1] (setting [8]); 64% in assay [1] (at 50.0 µM); 24% in assay [2] (setting [7]); 91% (active) in assay [2] (setting [8]); 60.1% in assay [2] (at 50.0 µM). In addition, the growth inhibition in assay [3] (setting [7]) is 15%; in assay [3] (setting [8]), 82% (active); in assay [3] (at 50.0 µM), 84.8% (active); in assay [4] (setting [7]), 30%; in assay [4] (setting [8]), 68%; in assay [4] (at 50.0 µM), 86.1% (active). The growth inhibition in assay [5] (setting [7]) is 21%; in assay [5] (setting [8]), 78% (active); in assay [5] (at 50.0 µM), 84.3% (active); in assay [6] (setting [7]), 26%; in assay [6] (setting [8]), 86% (active); in assay [6] (at 50.0 µM), 89.1% (active).
Turning to `COc1ccc(-c2c(C)c(C(=O)O)nc(-c3ccc4c(O)c(OC)c5c(c4n3)=NC(C)(C)N=5)c2N)c(O)c1OC`, the growth inhibition was 76% (active) in assay [1] (setting [7]); 92% (active) in assay [1] (setting [8]); 75.1% (active) in assay [1] (at 50.0 µM); 20% in assay [2] (setting [7]); 68% in assay [2] (setting [8]); 33% in assay [2] (at 50.0 µM). For the same compound, the growth inhibition in assay [3] (setting [7]) was 39%; in assay [3] (setting [8]), 60%; in assay [3] (at 50.0 µM) it was 41.4%; in assay [4] (setting [7]), 16%; in assay [4] (setting [8]) it was 76% (active); in assay [4] (at 50.0 µM), 47%. In addition, the growth inhibition in assay [5] (setting [7]) is -1%; in assay [5] (setting [8]), 7%; in assay [5] (at 50.0 µM), 19.9%; in assay [6] (setting [7]) it was 59%; in assay [6] (setting [8]), 87% (active); in assay [6] (at 50.0 µM), 61.5%.
